A selection: hits, their analogues and other compounds. The true share with any hit is near 2.8%.
WRN helicase inh-1: inhibitors of human WRN helicase | hit rate 0.46% among 360,000 | Potency, µM (titrated, usually from 114 µM), actives largely listed as inhibitors | Q14191 | AID 651768 | WRN helicase unwinding, fluorescent forked duplex, kinetic; note: nearly all actives have a fitted effect of over 55% in size
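WRN at 20 nM final was preincubated with compound for 15 min at room temperature; reaction started with 100 nM forked duplex oligonucleotide carrying fluorophore and quencher plus 2 mM ATP (final). Unwinding followed kinetically by red fluorescence (ex 525/em 598 nm).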
PI5P4K alpha inh: blocks human PI5P4K alpha kinase activity. P48426. PI5P4Kalpha enzyme, ADP-Glo luminescence, 60 min; active compounds read low. max response, %. hit rate 1.2% among 330,000. AID 652105; active = max response of -50% or lower; inconclusive = between -30% and -50%; inactive = -30% or higher; note: value at the top dose of about 77 µM
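ADP-Glo luminescence end-point after a 60 min room-temperature kinase reaction. PI5P4Kalpha and substrate in HEPES pH 7.4 buffer with EGTA, 0.1% CHAPS and 5% DMSO; ATP at 5 microM final.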
POLB inh: inhibitors of human DNA polymerase beta | Potency, µM (series often up to 114 µM), most hits filed as inhibitors | hit rate 1.3% among 340,000 | Pol beta primer extension/strand displacement, fluorescence kinetic
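Curves were derived by four-parameter Hill fits of normalized qHTS data. The kinetic fluorescent primer-extension read was taken at 0 and 10 min after 50 nM substrate, following a 15 min room-temperature preincubation of 10 nM enzyme with compounds.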
POLK inh: inhibitors of human DNA polymerase kappa. purified Pol kappa, fluorescent DNA synthesis assay, 10 min. Potency, µM (titrated, usually from 107 µM), actives largely listed as inhibitors. hit rate 0.53% among 400,000. Q9UBT6
Target sequence (Q9UBT6 whole entry, looked up): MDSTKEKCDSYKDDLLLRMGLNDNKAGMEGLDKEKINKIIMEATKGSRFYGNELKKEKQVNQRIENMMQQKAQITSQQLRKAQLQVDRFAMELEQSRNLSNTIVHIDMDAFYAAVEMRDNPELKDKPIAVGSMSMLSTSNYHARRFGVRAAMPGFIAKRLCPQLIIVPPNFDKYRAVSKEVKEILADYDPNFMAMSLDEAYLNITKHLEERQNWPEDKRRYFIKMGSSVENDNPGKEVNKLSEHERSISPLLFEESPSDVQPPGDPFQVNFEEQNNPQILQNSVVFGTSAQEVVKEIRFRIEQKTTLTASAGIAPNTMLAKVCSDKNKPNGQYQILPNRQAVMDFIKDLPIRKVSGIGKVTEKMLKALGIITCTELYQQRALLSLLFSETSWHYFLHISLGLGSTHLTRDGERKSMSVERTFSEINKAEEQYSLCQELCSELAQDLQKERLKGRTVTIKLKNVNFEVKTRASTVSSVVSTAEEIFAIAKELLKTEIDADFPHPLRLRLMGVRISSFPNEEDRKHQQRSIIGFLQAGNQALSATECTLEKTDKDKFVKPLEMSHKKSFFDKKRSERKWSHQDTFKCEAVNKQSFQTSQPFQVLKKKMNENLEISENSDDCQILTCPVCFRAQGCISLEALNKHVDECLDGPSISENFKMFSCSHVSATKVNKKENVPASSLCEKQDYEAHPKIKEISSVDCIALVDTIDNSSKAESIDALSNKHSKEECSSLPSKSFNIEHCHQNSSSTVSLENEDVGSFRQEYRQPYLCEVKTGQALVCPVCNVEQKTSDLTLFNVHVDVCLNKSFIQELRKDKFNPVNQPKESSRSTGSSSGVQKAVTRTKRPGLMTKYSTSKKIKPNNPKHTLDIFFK
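Kinetic fluorescence screen: compound preincubated 15 min RT with 10 nM enzyme; 50 nM substrate (final) initiates; reads at 0/10 min.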
Pol eta inh: DNA polymerase eta (human) inhibition; Q9Y253; recombinant Pol eta, fluorescent DNA replication assay; Potency, µM (titrated, usually from 114 µM), hits mostly inhibitors; hit rate 1.2% among 390,000; AID 588591
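Fluorescent replication assay: 50 nM final substrate added after a 15 min room-temperature compound preincubation with 10 nM enzyme. Signal taken at 0 min and again at 10 min.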
Pol iota inh: blocks human DNA polymerase iota activity. AID 588590. Potency, µM (highest dose often 115 µM), most hits filed as inhibitors. hit rate 1% among 390,000. Q9UNA4. Pol iota fluorescent replication assay, 10 min
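Pol iota at 10 nM preincubated 15 min with compounds at room temperature; reaction started with fluorescent substrate, 50 nM final. Fluorescence read kinetically at 0 and 10 min; buffer-only wells as negative control.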
WRN helicase inh-2: WRN helicase inhibition, cherry-pick retest | shares compounds with WRN helicase inh-1 | Potency, µM (doses to about 57.1 µM), hits mostly inhibitors | WRN helicase DNA unwinding, fluorescence kinetic | hit rate 63% among 610; note: nearly all actives have a fitted effect of over 65% in size
TO DNA binding: counter-screen for WRN helicase inhibitors: DNA binding | thiazole orange DNA binding displacement, fluorescence | shares compounds with WRN helicase inh-1 | hit rate 10% among 610 | AID 720499 | Potency, µM (titrated, usually from 57.1 µM), usual class: inhibitors;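 note: drop in dye fluorescence marks compound binding to DNA; nearly all actives have a fitted effect of over 60% in size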
BLM counter: BLM helicase inhibition, WRN selectivity check. Recombinant BLM helicase DNA unwinding, red fluorescence. hit rate 60% among 610. Potency, µM (titrated, usually from 57.1 µM), actives largely listed as inhibitors. shares compounds with WRN helicase inh-1; note: nearly all actives have a fitted effect of over 60% in size
Hits are given with their value; n = inactive; u = inconclusive; x = not tested or not shown; ! = a repeat was not active; [ ] = remark or other dose. Unless noted, calls come from the whole dose curve; as a rule, active = well fitted curve in the direction sought with a large enough effect; inconclusive = small, poorly fitted or top-dose-only effect, or another doubt; inactive = no such curve, though single readings can be large; an effect the other way counts as inactive or inconclusive.

SMILES	WRN helicase inh-1	PI5P4K alpha inh	POLB inh	POLK inh	Pol eta inh	Pol iota inh	WRN helicase inh-2	TO DNA binding	BLM counter
Oc1ccc(Nc2ccc3ccccc3c2)cc1	u	u	x	n	n	u	n	u	u
CCOC(=O)c1ccc2c(c1)n(CC)c(/C=C/N(C)c1ccccc1)[n+]2CC	n	n	n	n	n	n	x	x	x
CN1CCN(C(=S)C(=O)Nc2ccc(Br)cc2)CC1	44.7µM	-55.6	n	n	n	n	n	n	n
CN(C)c1ccc(/C=C2\C=Cc3ccccc32)cc1F	x	x	x	n	x	n	x	x	x
Nc1cccc(/C=C2\C=Cc3ccccc32)c1	x	x	x	n	x	u	x	x	x
Cc1nnc(-c2cccc(Br)c2)c2cn(-c3cccc(Br)c3)nc12	25.1µM	n	n	n	u	n	u	n	9.61µM
Cc1cc(NS(=O)(=O)c2ccc(NC(=O)CSc3nc4sc(C)c(C)c4c(=O)[nH]3)cc2)no1	n	n	n	n	n	n	x	x	x
Cc1ccc(CN(C(=O)COc2ccc(C(C)C)cc2)C2CCS(=O)(=O)C2)o1 (stereo not given)	x	x	n	n	n	n	x	x	x
COc1ccc(-n2c(O)c(/C=N/NS(=O)(=O)c3ccc(C)cc3)c3ccccc3c2=O)cc1OC	39.8µM	n	u	n	n	39.8µM	n	n	u
CC1(C)Cc2c(C#N)c(N3CCN(C(=O)c4ccccc4Cl)CC3)nc(-c3ccco3)c2CS1	35.5µM	-85.2	20µM	79.4µM	10µM	u	n	n	u
COC(=O)/C=C1\SC(=Nc2ccc(OC)cc2)NC1=O	n	n	n	n	n	n	x	x	x
COc1ccccc1/C=C1\C=Cc2ccccc21	x	x	x	n	x	u	x	x	x
Cc1cc(Cl)c(OCCOCCN2CCCCC2)c(Br)c1	u	n	n	n	n	n	n	n	n
Cc1nn2c(=O)cc(COC(=O)c3cccc(NC(=O)COc4ccccc4C)c3)nc2s1	x	x	n	n	n	n	x	x	x
Cc1ccc(CN(C)C(=O)CCc2nc3sc4c(c3c(=O)[nH]2)CCCC4)o1	u	u	25.1µM	n	22.4µM	17.8µM	u	n	u
CCOC(=O)c1cc(OC(=O)c2cc(Cl)ccc2OC)n(-c2ccccc2)n1	x	x	n	n	n	n	x	x	x
Cc1ccc(S(=O)(=O)c2ccc([N+](=O)[O-])cn2)cc1	u	n	n	n	n	u	n	n	n
CN(C)CCNc1ccc(CO)c2sc3ccc(O)cc3c(=O)c12	u	n	x	u	u	79.4µM	24.1µM	21.5µM	u
O=[N+]([O-])c1c(NCCCO)cc(Sc2nc3ccccc3s2)c2nonc12	18.9µM	x	n	u	n	u	u	n	u
COc1ccc(OC)c(NC(=O)C2CCN(S(=O)(=O)c3ccc4c(c3)CCCC(=O)N4)CC2)c1	x	x	n	n	n	n	x	x	x
Cc1cccc(C(=O)Nc2cccc(OCc3cc(=O)n4c(C)csc4n3)c2)c1	x	x	u	n	n	n	x	x	x
O=C(Nc1nc2c(s1)CN(Cc1ccccc1)CC2)C1CCC1	n	n	n	n	n	n	x	x	x
O=C1C=C(c2ccccc2)C(=O)N1Nc1ccccc1	u	n	n	n	n	n	n	n	n
O=C(COc1ccccc1)NCCc1csc(-c2ccc(Cl)cc2)n1	x	x	n	n	n	n	x	x	x
CC(C)(C)N(Cc1ccc2c(c1)OCO2)C(=O)/C=C\S(=O)c1ccccc1 (stereo not given)	u	n	x	n	n	n	12.1µM	n	24.1µM
SMILES	WRN helicase inh-1	PI5P4K alpha inh	POLB inh	POLK inh	Pol eta inh	Pol iota inh	WRN helicase inh-2	TO DNA binding	BLM counter
O=C1OC(c2ccc3ccccc3c2O)(c2ccc3ccccc3c2O)c2ccccc21	u	-79.4	x	u	25.1µM	u	u	24.1µM	n
O=C(Cn1cc(S(=O)(=O)N2CCCC2)c(S(=O)(=O)N2CCCC2)c1)Nc1ccc(F)cc1	x	x	n	n	n	n	x	x	x
Cc1c(C(=O)N2CCN(c3ccccn3)CC2)oc2ccccc12	n	x	n	n	n	n	x	x	x
CCOCCCn1c(=N)c(C(=O)NCc2ccco2)cc2c(=O)n3ccccc3nc21	x	x	n	n	n	n	x	x	x
O=c1c2ccccc2nc2sc(Nc3cccc(N4CCNCC4)c3)nn12	x	x	x	x	x	x	21.5µM	n	u
Cc1cc(C)c2oc(C(=O)NCCc3ccc(S(N)(=O)=O)cc3)cc(=O)c2c1	n	n	n	n	n	n	x	x	x
Cc1nnc(Sc2cc(NCCCO)c([N+](=O)[O-])c3nonc23)s1	22.4µM	-78.1	n	n	79.4µM	12.6µM	u	n	u
O=C(CSc1cccc2cccnc12)N/N=C/c1cccc(O)c1	n	n	n	n	n	n	x	x	x
Cc1ccc(C(=O)Nc2nnc(S(=O)(=O)N(C)Cc3ccc(Cl)cc3)s2)cc1	x	x	n	n	n	n	x	x	x
O=C1ON=C(c2ccc(Cl)cc2)/C1=C/c1ccc(O)cc1	9.47µM	u	n	n	u	n	21.5µM	n	u
CCc1nc(-c2ccc(C)c(S(=O)(=O)N3CCN(c4ccc(C(C)=O)cc4)CC3)c2)no1	x	x	n	n	n	n	x	x	x
CNc1ccccc1C(C)(C)c1cc(-c2cccc(Br)c2)no1	79.4µM	n	n	n	u	u	u	n	u
O=C(CSCc1ccc(Cl)cc1Cl)Nc1ccccc1C(=O)Nc1ccc(C(=O)O)cc1	n	n	n	n	n	n	x	x	x
Cc1nc2ccc(NC(=O)COc3ccccc3F)cc2s1	n	n	n	n	n	n	x	x	x
COc1ccc(/C=C2\SC(=S)N(CCC(=O)Nc3cccc(C(=O)O)c3)C2=O)cc1	n[11.6 µM]	n	u	n	u	n	x	x	x
CN(C)CCCNc1nc2cc(-c3ccc4c(ccn4C)c3)sc2c(=O)n1C	u	n	x	x	x	x	24.1µM	24.1µM	n
COc1ccc(CCNC(=O)CSc2ccccc2)cc1OC	n	n	n	n	n	u	x	x	x
CN(C)c1ccc(/C=C/c2ccc3ccccc3[n+]2C)cc1	39.8µM	u	17.8µM	50.1µM	u	39.8µM!	24.1µM	27.1µM	27.1µM
CCOc1ccc(NC(=O)CSc2nc(-c3cccc(Cl)c3)nc3c2Cc2c(CO)cnc(C)c2O3)cc1	x	x	n	n	n	n	x	x	x
COc1cccc(C(=O)NC(=S)Nc2ccc3c4c(cccc24)CC3)c1	n	n	n	n	n	n	x	x	x
Nc1ccc2nc(-c3cccc(-c4nc5ccc(N)cc5[nH]4)c3)[nH]c2c1	39.8µM	n	u	35.5µM	u	u	u	17.1µM	u
NS(=O)(=O)c1ccc(-c2ccc(C=O)o2)cc1	n	n	n	n	n	n	x	x	x

Screens: PubChem, National Center for Advancing Translational Sciences (NCATS)
